# In the library only some 19% were active in any assay of this set; here they are far more common.
# DT40 TDP1 no CPT: qHTS for Inhibitors of human tyrosyl-DNA phosphodiesterase 1 (TDP1): qHTS in cells in absence of CPT; AID 686978, 2013; Potency, µM (titrated, usually from 46.2 µM), for the others: top-dose activity change, negative = growth inhibition, usual class: inhibitors; DT40 Tdp1-/- hTDP1 cells, no CPT, ATP luminescence, 48 h; 420,000 tested, 15% active; also: potency is read from the fitted curve at half-maximal effect; % is scaled to controls: 0 for no effect and ±100 for the full control effect; nearly all actives have a fitted effect of over 55% in size
#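 Growth kinetics read by CellTiter-Glo luminescence after ≥48 hr at 37 °C. Cells: DT40 Tdp1-/- stably carrying human TDP1, 400 per well, compound exposure in the absence of CPT (DMSO vehicle).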
# IL1B secr inh: inhibitors of inflammasome signaling (IL-1 beta secretion); THP-1 LPS/ATP IL-1B secretion, AlphaLISA, 16 h; hits give low values; activity change, % at 57.5 µM; 360,000 tested, 4.7% active; in the data active = activity change below about -50%; inconclusive = mostly about -30% to -49%; also: % is scaled to controls: 0 for no effect and ±100 for the full control effect
#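 Secreted IL-1B measured by AlphaLISA bead assay after 16 h compound exposure of THP-1 cells; compounds (final up to 57.5 uM) added 1 h before LPS (250 ng/mL) and ATP (1.25 mM) stimulation; lower signal means less secretion.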
# DT40 TDP1 CPT: growth inhibition of DT40 Tdp1-/-;hTDP1 cells with camptothecin (screen for TDP1 inhibitors). 420,000 tested, 12% active. Potency, µM (doses to about 46.2 µM), inactives show at the highest dose activity change, negative = growth inhibition, most hits filed as inhibitors. AID 686979. chicken DT40 Tdp1-/-;hTDP1 cells + 20 nM CPT, ATP luminescence, 48 h; also: potency is read from the fitted curve at half-maximal effect; % is scaled to controls: 0 for no effect and ±100 for the full control effect; nearly all actives have a fitted effect of over 55% in size
#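 Chicken DT40 Tdp1-/- cells complemented with human TDP1, 400 cells/well, exposed to compounds plus 20 nM camptothecin for at least 48 h at 37 C; viability read as ATP content by CellTiter-Glo luminescence.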
# HepG2 tox: kills HepG2 cells in TGF-b inhibitor counter-screen | Potency, µM (titrated, usually from 46.1 µM), for inactives: at the top dose activity change, negative = cytotoxicity, hits mostly cytotoxic | HepG2 CAGA-GFP viability, ATP luminescence, 18 h | AID 588856 | 410,000 tested, 0.76% active; also: potency is read from the fitted curve at half-maximal effect
#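 CellTiter-Glo luminescence gave cytotoxicity after 18 hours at 37 degrees C. The cells were HepG2 CAGA-GFP in 1% FBS DMEM, stimulated with 500 pg/mL TGF-beta after compound addition. %Activity was normalised to no-cell wells (complete cell-killing) and DMSO (no toxicity), and curves were fitted and classified.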
# TDP1 inh: blocks human tyrosyl-DNA phosphodiesterase 1. Q9NUW8. recombinant TDP1, AlphaScreen DNA substrate cleavage. 350,000 tested, 0.28% active. Potency, µM (doses to about 130 µM), without a hit: at the top dose activity change, negative = inhibition, usual class: inhibitors. AID 485290; also: potency is read from the fitted curve at half-maximal effect; % is scaled to controls: 0 for no effect and ±100 for the full control effect; nearly all actives have a fitted effect of over 40% in size
# Target sequence (Q9NUW8 whole entry, looked up): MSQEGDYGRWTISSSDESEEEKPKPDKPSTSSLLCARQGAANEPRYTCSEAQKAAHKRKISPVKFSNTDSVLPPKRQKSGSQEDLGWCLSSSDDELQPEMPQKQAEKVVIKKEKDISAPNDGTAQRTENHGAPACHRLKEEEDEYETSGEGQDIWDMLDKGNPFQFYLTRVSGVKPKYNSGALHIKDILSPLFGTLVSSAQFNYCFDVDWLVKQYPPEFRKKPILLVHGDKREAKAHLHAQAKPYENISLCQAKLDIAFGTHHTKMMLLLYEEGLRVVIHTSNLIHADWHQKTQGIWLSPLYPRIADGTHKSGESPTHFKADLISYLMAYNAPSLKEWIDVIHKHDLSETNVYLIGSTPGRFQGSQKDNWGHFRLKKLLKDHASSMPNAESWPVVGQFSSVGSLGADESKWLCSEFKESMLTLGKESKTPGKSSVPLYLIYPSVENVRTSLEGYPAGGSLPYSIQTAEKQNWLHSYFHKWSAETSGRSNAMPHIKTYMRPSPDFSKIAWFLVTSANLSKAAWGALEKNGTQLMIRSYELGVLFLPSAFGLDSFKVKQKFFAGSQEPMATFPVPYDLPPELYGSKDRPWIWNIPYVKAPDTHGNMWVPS
#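 Tdp1 1 nM final; 15 min RT w/ cpd; substrate 15 nM, 5 min; beads 10 ug/ml, 10 min; AlphaScreen read. Neg ctrl: no enzyme.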
# TGFb inhibitor: TGF-b pathway inhibition | HepG2 CAGA-GFP TGF-b/SMAD3 reporter, GFP fluorescence, 18 h; TGF-beta stimulated, 500 pg/mL final | Potency, µM (titrated, usually from 46.1 µM), for inactives: top-dose activity, negative = inhibition, usual class: inhibitors | 410,000 tested, 1.2% active | AID 588855; also: potency is read from the fitted curve at half-maximal effect; % is scaled to controls: 0 for no effect and ±100 for the full control effect; nearly all actives have a fitted effect of over 65% in size
#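 GFP signal (ex488/em500-530) from TGF-beta-stimulated HEPG2 CAGA-GFP cells, 500 pg/mL final, 18 h at 37 degrees C in DMEM plus 1% FBS, normalized to unstimulated and DMSO-stimulated controls.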
# * hit, by the source's call; ? = inconclusive; nt = no result shown; [ ] = remark or other dose. Unless noted, calls follow the shape of the dose curve; as a rule, active = well fitted curve in the direction sought with a large enough effect; inconclusive = small, poorly fitted or top-dose-only effect, or another doubt; inactive = no such curve, though single readings can be large; an effect the other way counts as inactive or inconclusive.
SMILES,DT40 TDP1 no CPT,IL1B secr inh,DT40 TDP1 CPT,HepG2 tox,TDP1 inh,TGFb inhibitor
COc1cc2c(NC3CCN(C)CC3)nc(N3CCCN(C)CC3)nc2cc1O,-20%,nt,13%,nt,nt,nt
CCOc1cc(CNCCCN2CCOCC2)ccc1OCC(=O)Nc1cccc2ccccc12,3.7µM*,-5,23µM*,-72%,-6%,-21%
CC(C)CN(C(=O)CN(C)CC(=O)Nc1ccc(Cl)c(C(F)(F)F)c1)c1c(N)n(CC(C)C)c(=O)[nH]c1=O,18µM*,-66*,?,-8%,-1%,-3%
Cc1ccc(NC(=O)COc2ccc(N(C)S(=O)(=O)c3ccc(F)cc3)cc2)cc1,16µM*,-9,?,-14%,0%[56.1 µM],-25%
Cc1nnc(N2CCCC(C(=O)NCc3ccc(OC(C)C)cc3)C2)c2nn(-c3ccccc3)c(C)c12 (stereo not drawn),?,?,?,-25%,1%,-28%
CCn1ccnc1CN1CCc2c([nH]c3ccccc23)C1CC(C)C (stereo not drawn),16µM*,-4,?,-45%,5%,?
COc1ccc(-c2cc(C(F)(F)F)nc(SCC(=O)Nc3ccc(O)cc3)n2)cc1OC,nt,nt,nt,0%,-5%,-5%
CCc1cc2c(cc3c(=O)n(CC(=O)NC4CCC(C)CC4)nc(CC)n32)s1 (stereo not drawn),?,nt,?,2%,1%,?
CC(C)c1ccccc1OCC(=O)Nc1cc(S(=O)(=O)N2CCOCC2)ccc1N1CCCC1,15µM*,-56*,?,6%,nt,?
C(#Cc1c(-c2ccsc2)sc2ccccc12)c1ccsc1,-9%,23,?,-10%,nt,-3%
Cc1ccc(S(=O)(=O)c2cnc(SCC(=O)Nc3cc(C)cc(C)c3)nc2N)cc1,16µM*,nt,?,-4%,2%,?
CN(CC(=O)NC(=O)NCc1ccccc1)CC(=O)Nc1ccc(Cl)c(C(F)(F)F)c1,21µM*,-89*,18µM*,-11%,nt,?
COCC(=O)N1CCC2(CC1)CN(C(c1ccccc1)c1ccccc1)C2,-28%,nt,2%,nt,nt,nt
COc1cc(/C=C(/C#N)C(=O)Nc2cc(C(F)(F)F)ccc2Cl)ccc1OCC(=O)Nc1cccc(C(F)(F)F)c1,23µM*,4,18µM*,0%,nt,18%
CC(c1c(O)c2ccccc2[nH]c1=O)C1(C)CCC(O)C(C)(C)O1 (stereo not drawn),?,24,?,3%,3%,-3%
COc1ccc(CCNC(=O)CCC(=O)N2CC(C)Oc3ccc(Cl)cc32)cc1OC (stereo not drawn),?,-1,18µM*,-27%,nt,-3%
COc1ccc(-c2csc3nc(C)nc(N4CCC(C)CC4)c23)cc1OC,18µM*,9,21µM*,-45%,0%,-26%
COCCN1C(=O)c2oc3ccccc3c(=O)c2C1c1ccc(C(=O)OC)cc1 (stereo not drawn),-4%,-17,-11%,0%,7%,-6%
CCCCOC(=O)c1ccc(NC(=O)CC2NCCNC2=O)cc1 (stereo not drawn),-4%,nt,-4%,1%,1%,0%
Cc1cc(C)cc(Oc2nc3c(c(=O)n(C)c(=O)n3C)n2Cc2ccc(F)cc2)c1,?,nt,?,3%,-2%,-7%
Cc1cnc(C(=O)Nc2cccc3cccnc23)cn1,0.0092µM*,198,0.0073µM*,-89%,7%,2.8µM*
C#C[C@]1(O)CC[C@H]2[C@H]3CCC4=Cc5oncc5C[C@]4(C)[C@@H]3CC[C@]21C,?,nt,9%,nt,12%[56.1 µM],nt
CCOc1ccc(C(C)=O)cc1N1C(=O)C2C3C=CC(C3)C2C1=O (stereo not drawn),-6%,-5,-4%,-4%,nt,2%
